About 83,000 compounds went through this panel and 20% of them were active in at least one assay; those are over-represented in the sample as a whole.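 96-well plates, one dose, 48 hours. Percent growth reported; active if below 10.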 A number with no mark means an inactive call. Active and inactive are the calls of the source.

Among the test systems are SR leukemia; RPMI-8226 leukemia; OVCAR-8 ovarian; OVCAR-5 ovarian; SK-OV-3 ovarian; IGROV1 ovarian; OVCAR-3 ovarian; HS 578T breast; NCI/ADR-RES ovarian; T-47D breast; BT-549 breast; MDA-MB-435 melanoma; SW-620 colon; MCF7 breast; HCT-116 colon; HCC-2998 colon; KM12 colon; OVCAR-4 ovarian.
Holding throughout (assay): NCI-60 one-dose screen, 48 h (100 = growth as untreated, 0 = no growth, -100 = all killed)
What all share (conditions): 10 µM unless noted

For the molecule `CC1(C)CC[C@]2(C(=O)Nc3ccccn3)CC[C@]3(C)C(=CC[C@@H]4[C@@]5(C)C/C(=C/c6ccncc6)C(=O)C(C)(C)[C@@H]5CC[C@]43C)[C@@H]2C1`, the growth in the test with SR leukemia is 8.26% (active); in the test on RPMI-8226 leukemia, -0.291% (active); in the test with OVCAR-8 ovarian, 41.5%; with OVCAR-5 ovarian it was 75.5%; in the test on SK-OV-3 ovarian it was 71.8%; with IGROV1 ovarian it was 50.6%. Besides, the growth in the test with OVCAR-3 ovarian was 12.6%; in the test on HS 578T breast, 56.7%; with NCI/ADR-RES ovarian it was 51.3%; with T-47D breast it was 13.3%; in the test on BT-549 breast it was 35.7%; in the test with MDA-MB-435 melanoma, 14.8%. The growth with SW-620 colon was 20%; in the test with MCF7 breast it was 21.7%; in the test on HCT-116 colon, -1.02% (active); in the test with HCC-2998 colon it was 25%; in the test on KM12 colon, -6.73% (active).

On to `Cn1cc(-c2nc(-c3c[nH]c4ncccc34)cs2)c2ccccc21`, for which the growth with SR leukemia is 40%; in the test on RPMI-8226 leukemia, 64%; with OVCAR-8 ovarian, 101%; in the test on OVCAR-5 ovarian, 49.1%; in the test on SK-OV-3 ovarian it was 95.5%; in the test with IGROV1 ovarian, 51%. In addition, the growth in the test with OVCAR-3 ovarian is 77.7%; in the test on HS 578T breast it was 103%; in the test with NCI/ADR-RES ovarian it was 74.4%; in the test with T-47D breast it was 29.1%; in the test on BT-549 breast, 82.9%; in the test with MDA-MB-435 melanoma it was 36.5%. For the same molecule, the growth with SW-620 colon is 95.8%; in the test with MCF7 breast, 10.5%; with HCT-116 colon, 76.9%; with HCC-2998 colon, 32.6%; in the test with KM12 colon it was 12.9%.

As to `COc1ccc(-c2cc(=O)oc3ccc(Cl)cc23)cc1F`, the growth with SR leukemia is 11.2%; in the test with RPMI-8226 leukemia, 28.1%; in the test on OVCAR-8 ovarian, 20.3%; in the test with OVCAR-5 ovarian it was 54.7%; in the test on OVCAR-4 ovarian, 55.9%; in the test with IGROV1 ovarian, 43.1%. In addition, the growth in the test with OVCAR-3 ovarian is 6.02% (active); in the test with HS 578T breast, 20.1%; in the test on T-47D breast it was 50.5%; with BT-549 breast it was 18.9%; in the test on MDA-MB-435 melanoma, -21.1% (active); in the test with SW-620 colon it was 23.5%. Moreover, the growth is 17.4% in the test on MCF7 breast, 5.47% (active) in the test with HCT-116 colon, 19.6% in the test on HCC-2998 colon and 11.2% with KM12 colon.

On to `CN(C)c1ccc(-c2ccc(-c3ccc(C(=N)N)c(F)c3)s2)cc1`, for which the growth in the test with SR leukemia was 1.32% (active); in the test with RPMI-8226 leukemia, -52.6% (active); in the test on OVCAR-8 ovarian, -26.4% (active); with OVCAR-5 ovarian, -89.2% (active); in the test on OVCAR-4 ovarian, -85.1% (active); in the test on OVCAR-3 ovarian it was -88.2% (active). Moreover, the growth was 102% with HS 578T breast; -49.2% (active) in the test on NCI/ADR-RES ovarian; -60.3% (active) in the test with T-47D breast; 95.7% in the test with BT-549 breast; -95.4% (active) in the test with MDA-MB-435 melanoma; -75% (active) in the test with SW-620 colon. In addition, the growth in the test on MCF7 breast was -69.7% (active); with HCT-116 colon, -89.3% (active); in the test with HCC-2998 colon, -95.4% (active); in the test on KM12 colon, -87.9% (active).

As for `COc1cccc(-c2nn(-c3ccccc3)cc2-c2ccnc(NCCCNS(=O)(=O)c3cccc(F)c3)c2)c1`, the growth in the test on SR leukemia was -7.52% (active); with RPMI-8226 leukemia it was 14.3%; in the test with OVCAR-8 ovarian it was 12.1%; with OVCAR-5 ovarian, 61.3%; with SK-OV-3 ovarian, 40.9%; in the test with IGROV1 ovarian it was 29.6%. The growth is 46.5% with OVCAR-3 ovarian; 32% with HS 578T breast; 12.7% in the test with NCI/ADR-RES ovarian; -1.01% (active) in the test on T-47D breast; 24.3% in the test on BT-549 breast; 22.4% in the test with MDA-MB-435 melanoma. Besides, the growth in the test on SW-620 colon is 39.9%; in the test on MCF7 breast, 16%; in the test on HCT-116 colon it was 18.4%; with HCC-2998 colon, 11.7%; in the test on KM12 colon, 24.5%.

Consider `CCOc1ccc(NC(=O)c2ccccc2-c2ccccc2C(=O)O)cc1`, for which the growth in the test on SR leukemia is 89.7%; in the test on RPMI-8226 leukemia, 101%; in the test with OVCAR-8 ovarian it was 111%; in the test with OVCAR-5 ovarian it was 98.6%; with SK-OV-3 ovarian, 109%; in the test with IGROV1 ovarian, 110%. Besides, the growth in the test with OVCAR-3 ovarian was 110%; in the test with HS 578T breast it was 103%; with NCI/ADR-RES ovarian it was 108%; in the test with T-47D breast it was 103%; in the test with BT-549 breast, 108%; in the test with MDA-MB-435 melanoma, 104%. For the same molecule, the growth in the test with SW-620 colon is 107%; in the test on MCF7 breast, 97.4%; in the test on HCT-116 colon, 103%; with HCC-2998 colon, 103%; in the test on KM12 colon, 110%.

For `Fc1ccc(Nc2nc(Nc3ccc(-c4nc5ccccc5[nH]4)cc3)nc(N3CCCC3)n2)cc1`, the growth with SR leukemia is 10.7%; with RPMI-8226 leukemia, -11.6% (active); in the test on OVCAR-8 ovarian it was 81.7%; in the test on OVCAR-5 ovarian it was 97.4%; in the test on SK-OV-3 ovarian, 75.1%; with IGROV1 ovarian, 83%. The growth was 94.4% with OVCAR-3 ovarian; 84.6% in the test on HS 578T breast; 63% in the test on NCI/ADR-RES ovarian; 44.6% with T-47D breast; 85.1% in the test with BT-549 breast; 98.1% in the test on MDA-MB-435 melanoma. Moreover, the growth was 0.692% (active) in the test on SW-620 colon; 32.7% with MCF7 breast; -53.6% (active) with HCT-116 colon; 55.7% in the test on HCC-2998 colon; 83.8% in the test with KM12 colon.

On to `Brc1ccc2c(c1)c(-c1nc(-c3c[nH]c4ncccc34)cs1)cn2CCCN1CCCCC1`, for which the growth with SR leukemia is -47.5% (active); with RPMI-8226 leukemia it was -47.9% (active); in the test on OVCAR-8 ovarian, 1.18% (active); in the test with OVCAR-5 ovarian, 32.3%; with SK-OV-3 ovarian, 63.1%; in the test with IGROV1 ovarian it was 6.09% (active). Moreover, the growth is -64.3% (active) in the test with OVCAR-3 ovarian; 52.1% in the test with HS 578T breast; 13.4% with NCI/ADR-RES ovarian; 45% with T-47D breast; 72.8% with BT-549 breast; -84% (active) in the test on MDA-MB-435 melanoma. Besides, the growth was -63.5% (active) in the test on SW-620 colon; -68.1% (active) in the test with MCF7 breast; -62.7% (active) in the test with HCT-116 colon; 34.8% with HCC-2998 colon; 14.5% in the test with KM12 colon.

With `Cn1cc(-c2csc(-c3cn(C(=O)OC(C)(C)C)c4ccc(Br)cc34)n2)c2cccnc21`, the growth was 58% with SR leukemia; 84.5% with RPMI-8226 leukemia; 70.7% with OVCAR-8 ovarian; 95.5% in the test on OVCAR-5 ovarian; 98.7% in the test on SK-OV-3 ovarian; 93.2% with IGROV1 ovarian. In addition, the growth was 98.3% with OVCAR-3 ovarian; 94.7% in the test on HS 578T breast; 82.5% in the test on NCI/ADR-RES ovarian; 74.3% with T-47D breast; 103% in the test on BT-549 breast; 102% in the test on MDA-MB-435 melanoma. The growth in the test with SW-620 colon was 90.4%; in the test on MCF7 breast, 81.5%; with HCT-116 colon, 67.4%; with HCC-2998 colon, 101%; with KM12 colon, 101%.

Values taken from PubChem BioAssay (NCI).
